CYP2C19 act – human CYP2C19 activators, primary screen, biochemical, luminescence; AID 1025, 2008; activation factor at 5 µM; Cytochrome P450 2C19 (Homo sapiens), P33261; 96,000 tested, under 10 active; recombinant CYP2C19, luciferin-H EGE luminescence; hits give high values; 0 = fully inhibited enzyme, 1 = untreated enzyme;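 active = activation factor of at least 2 at 5 µM in the primary screen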;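 note: 0 = wells with 2.5 mM tranylcypromine and 1 = vehicle-only wells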
Target sequence (P33261 whole entry, looked up): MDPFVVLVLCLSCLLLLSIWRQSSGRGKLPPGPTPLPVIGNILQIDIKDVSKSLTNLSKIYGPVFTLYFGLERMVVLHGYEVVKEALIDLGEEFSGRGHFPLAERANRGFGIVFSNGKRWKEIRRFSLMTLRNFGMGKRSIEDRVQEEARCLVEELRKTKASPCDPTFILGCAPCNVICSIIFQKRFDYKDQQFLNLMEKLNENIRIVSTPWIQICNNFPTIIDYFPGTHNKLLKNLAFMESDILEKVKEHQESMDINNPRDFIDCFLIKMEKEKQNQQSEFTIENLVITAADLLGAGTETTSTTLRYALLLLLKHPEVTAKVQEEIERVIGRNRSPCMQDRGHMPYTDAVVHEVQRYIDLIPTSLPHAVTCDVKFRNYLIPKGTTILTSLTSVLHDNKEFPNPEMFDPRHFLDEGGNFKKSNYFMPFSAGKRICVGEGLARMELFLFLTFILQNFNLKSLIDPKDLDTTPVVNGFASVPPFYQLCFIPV
PostGolgi yeast – phenotypic screen on post-Golgi transport, primary screen. post-Golgi transport phenotypic cell assay. inhibition, % at 10 µM. 98,000 compounds, 0.9% hits;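 note: yeast cells grown in 1536-well plates; yeast grown about 18 h at 30C before absorbance read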
CYP2C19 inh – blockers of cytochrome P450 2C19 activity – biochemical, luminescence, ADME assay, primary screen; 96,000 compounds, 21% hits; CYP2C19 Supersomes, luciferin-H EGE luminescence, 30 min; P33261; inhibition, % at 5 µM; AID 778, 2007;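 active = CYP2C19 inhibition above a set limit at 5 µM in the primary screen, cut at about 50% in these data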;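 note: plate controls were negative control wells for no effect and 2.5 mM tranylcypromine positive control for full effect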
PostGolgi ctrl – growth inhibition of yeast control strain, primary screen, counter-screen for post-Golgi transport modulator project. AID 738, 2007. efflux-deficient yeast background strain, growth absorbance A615, 16 h. inhibition, % at 10 µM. 98,000 compounds, 5% hits
CYP2C9 activ – human CYP2C9 activators, primary screen, biochemical, luminescence. activation factor at 5 µM. recombinant CYP2C9, luciferin-H conversion; hits give high values; factor 1 = untreated enzyme, 0 = blocked. AID 1024, 2008. 96,000 compounds, 1.4% hits. Cytochrome P450 2C9 (Homo sapiens), P11712;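 active = activation factor of 2 or more for CYP2C9 at a 5 µM dose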;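 note: 0 = sulfaphenazole-blocked wells and 1 = vehicle-only wells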
CYP2C9 inhib – blockers of cytochrome P450 2C9 activity – biochemical, luminescence, ADME assay, primary screen. P11712. CYP2C9 Supersomes, luciferin-H conversion. inhibition, % at 5 µM. 96,000 compounds, 20% hits. AID 777, 2007;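 active = blocking of liver enzyme CYP2C9 beyond about 50% at 5 µM, limit read from the data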
Starred values were filed as active, the others as inactive; · = not tested or not shown; ! = not active in a repeat. Sampled rows, rich in hits. Any-hit rate of the full collection: about 32%. Cut-off read from the data, not from the text of the source, unless noted: active = inhibition above about 30%; inactive = the rest.

SMILES	CYP2C19 act	PostGolgi yeast	CYP2C19 inh	PostGolgi ctrl	CYP2C9 activ	CYP2C9 inhib
COc1ccc(OC)c(S(=O)(=O)Nc2c(F)cccc2F)c1	0.7	-9.8	25.9	10.8	1.2	-19.6
COCCOC(=O)c1c(C)nc(SCC(=O)Nc2cccc3ccccc23)c(C#N)c1-c1ccco1	1	-5.6	3.6	6.8	0.1	94.3*
NC(=O)NC(Cc1ccccc1)C(=O)NCC1(N2CCCCC2)CCCCC1 (configuration not stated)	1.2	18.5	-18.2	17.1	1.1	-5.0
Cc1ccccc1-n1ncc2c([N+](=O)[O-])cc([N+](=O)[O-])cc21	·	13.8	·	15.9	·	·
CC1Cc2ccccc2N1C(=O)Cn1nc(C(=O)O)c2ccccc2c1=O (configuration not stated)	1	1.6	-3.8	14.5	1	1.0
N#C/C(=C1\C(=O)Nc2c(Cl)cc(Cl)cc21)c1nnc2n1CCCCC2	1.1	-2.8	-5.2	0.9	1	4.5
CCOC(=O)Nc1cccc(NC(=O)c2cc(OC)cc(OC)c2)c1	·	0.6	·	-2.6	·	·
CCOc1cc(S(=O)(=O)NCCc2ccccc2C)c(OCC)cc1-n1cnnn1	0.2	0.2	83.7*	7.5	0.1	88.7*
Cc1ccc(S(=O)(=O)Nc2cc(C(=O)N3CCOCC3)ccc2N2CCCCC2)cc1	0.6	10.7	36.8	6.5	0.4	57.2*
CS(=O)(=O)Nc1cccc2cccnc12	1	-2.4	4.6	4.4	2.4*	-135.7
CN(C)c1ccc(C2C=C(c3ccc(Cl)cc3OC(F)F)Nc3ncnn32)cc1 (configuration not stated)	0	3.1	98.8*	31.3*	0.1	93.5*
COc1ccc(-c2n[nH]c(C(F)(F)F)c2-c2cc3ccccc3o2)c(O)c1	0.8	104.4*	20.2	101.7*	0.1	90.4*
O=C(N/N=C/c1ccco1)/C(=C/c1cccc([N+](=O)[O-])c1)NC(=O)c1ccccc1	0.3	-9.7	68.9*	-0.9	0.9	11.1
Cc1c(OCc2ccc(C(=O)O)o2)ccc2c3c(c(=O)oc12)CCC3	1.1	-8.9	-7.5	0.0	0.8	16.4
CCN(CC)S(=O)(=O)c1ccc2[nH]cc(C(=O)NCCN3CCCCCC3)c(=O)c2c1	1.1	-4.3	-8.3	20.8	1	-1.1
CSc1ccc(S(=O)(=O)Nc2ccc(N3CCOCC3)c(Cl)c2)cc1	0	-14.9	99.6*	3.3	0	97.5*
Cc1ccc(Cl)cc1N1CCN(Cc2nnnn2Cc2ccco2)CC1	0.2	3.7	76.8*	38.3*	0.1	93.1*
CCOc1cc(-n2cnnn2)c(OCC)cc1NC(=O)c1cnccn1	0.8	·	15.2	·	1	4.7
Cc1ccnc(NC(=O)COC(=O)C2COc3ccccc3O2)n1 (configuration not stated)	1	1.0	2.7	3.5	0.9	5.4
Cc1cnc(NC(=O)c2c(O)c3cccc4c3n(c2=O)CCC4)s1	0.9	8.9	13.9	-10.9	0.9	12.7
O=C(Nc1ccccc1N1CCCC1)c1cc2ccccc2o1	0.8	-11.0	16.0	39.2*	0.9	12.6
COc1ccc(OC)c(NC(=O)CSCC(=O)O)c1	0.9	2.6	10.2	4.2	1	-4.5
Cc1cccc(NC(=O)CN(c2ccc(C(C)C)cc2)S(=O)(=O)c2c(C)nn(C)c2C)n1	0	-0.8	96.3*	5.5	0	96.9*
CCCS(=O)(=O)c1snnc1C	1.1	6.7	-10.0	-2.2	0.9	7.6
COc1cccc(-c2csc(N3CCN(C(=S)Nc4ccccc4OC)CC3)n2)c1	0.3	-4.2	70.2*	12.7	1.1	-5.6
CNC(=O)c1c(C)nc(SCC(=O)NCc2ccc(OC)cc2)c(C#N)c1-c1ccco1	1	4.5	2.0	4.0	0.8	23.9
O=[N+]([O-])c1cccnc1N1CCC(c2cc(-c3ccc(Cl)cc3)n[nH]2)CC1	0.8	3.1	19.6	68.8*	0.6	40.2
